Data on eight compounds can be found in PubChem BioAssay (Tox21).

Unmarked numbers belong to inactive results. Inconclusive results are not listed. Calls of active or inactive are those of the source. Unless noted, calls come from the whole dose curve; as a rule, active = well fitted curve in the direction sought with a large enough effect in the repeat runs; inconclusive = weak or mixed curves; inactive = no such curve, though single readings can be large; an effect the other way counts as inactive or inconclusive.

Experiment [1] has as its target Thyrotropin receptor (Homo sapiens) (UniProt P16473). Briefly: qHTS assay to identify small molecule agonists of the thyroid stimulating hormone receptor (TSHR) signaling pathway (AID 1224843; calls by dose curve; note: nearly all actives have a fitted effect of over 45% in size; note: potency is the fitted concentration of half-maximal effect). In a few lines:
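Agonist-mode screen: TSHR HEK293 cells received test chemicals for half an hour at room temperature, then HTRF cAMP detection reagents for one hour prior to fluorescence measurement. Each chemical ran as a 15-concentration series, triplicated.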
Background: qHTS replaces the single test concentration by a dilution series.

Experiment [2] can be described thus: qHTS assay to identify small molecule agonists of the hypoxia (HIF-1) signaling pathway - cell viability counter screen (AID 1224844; calls by dose curve; note: nearly all actives have a fitted effect of over 50% in size). In short, it runs like this: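 CellTiter-Glo luminescence read-out, 30 min RT, taken in the same wells as the beta-lactamase HRE reporter assay; HRE-bla ME-180 cells, 0.5% dialyzed FBS, 17 hr compound treatment at 37C, 5% CO2.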

The nature of experiment [3]: qHTS assay to identify small molecule agonists of H2AX (AID 1224845; active = well fitted activation curve with a large enough effect in the signal ratio in the repeat runs, not every such curve was filed as active; the % refers to the signal ratio). In short, it runs like this: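 Wild-type CHO-K1 cells, plated overnight, exposed 3hr at 37C to 15 concentrations (0.76% DMSO final). Lysed, then HTRF anti-pH2AX (S139) cryptate and anti-H2AX-d2 antibodies, 24 hr room temperature; 665/620 nm emission read.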
The nature of experiment [4]: qHTS assay to identify small molecule agonists of the hypoxia (HIF-1) signaling pathway (AID 1224846; active = well fitted activation curve with a large enough effect in the signal ratio in the repeat runs, not every such curve was filed as active; the % refers to the signal ratio). In short, it runs like this:
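Beta-lactamase FRET read-out (CCF4-AM substrate) from ME-180 cells carrying an HRE-driven bla reporter, after 17 hrs compound exposure at 37C/5% CO2. Cells were seeded at 2,000 per well in 0.5% dialyzed FBS medium and preincubated 5 hrs.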

Experiment [5] in a line: qHTS RealTime-Glo MT Cell Viability Assay in HepG2 cells - 24 hour (AID 1224867). Note: nearly all actives have a fitted effect of over 50% in size. In a few lines:
(§1)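 Compound treatment began 5 h after plating HepG2 cells (600/well) with NanoLuc luciferase and prosubstrate. Plates stayed at 37 C for 40 h; luminescence was captured at six time points, 0 h through 40 h.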

A short description of experiment [6]: qHTS RealTime-Glo MT Cell Viability Assay in HEK293 cells - 32 hour (AID 1224868). Note: top concentration of the series differs between compounds; nearly all actives have a fitted effect of over 50% in size. In a few lines:
(§2)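 Quantitative high-throughput screen of the Tox21 10K library in HEK293: cells and RealTime-Glo reagents plated together, compound added at 5 h, luminescence monitored through 40 h at 37 C.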

A short description of experiment [7]: A CellTox Green Cytotoxicity Assay to monitor cytotoxicity in HEK293 cells - 0 hour (AID 1224869). Note: nearly all actives have a fitted effect of over 50% in size. In short, it runs like this:
(§3)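 Read-out: fluorescence of a cell-impermeant cyanine dye staining DNA of dead cells, proportional to cytotoxicity. HEK293, 600 cells/well with reagent, compound (23 nL DMSO) added after 5 h; reads at 0, 8, 16, 24, 32, 40 h.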

A short description of experiment [8]: qHTS RealTime-Glo MT Cell Viability Assay in HepG2 cells - 40 hour (AID 1224870). Note: nearly all actives have a fitted effect of over 50% in size. In short, it runs like this:
(§4)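 HepG2 cells (600/well) mixed with RealTime-Glo MT reagent, settled 5 h at 37 C/5% CO2 before compound addition. Nonlytic NanoLuc luminescence from viable-cell prosubstrate reduction read repeatedly during 40 h treatment at 37 C.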

Experiment [9] in a line: A CellTox Green Cytotoxicity Assay to monitor cytotoxicity in HEK293 cells - 40 hour (AID 1224871). Note: nearly all actives have a fitted effect of over 45% in size. In short, it runs like this:
as §3

Experiment [10] can be described thus: qHTS RealTime-Glo MT Cell Viability Assay in HEK293 cells - 16 hour (AID 1224872). In a few lines: as §2
A short description of experiment [11]: qHTS RealTime-Glo MT Cell Viability Assay in HepG2 cells - 8 hour (AID 1224873). Note: nearly all actives have a fitted effect of over 55% in size. In short, it runs like this:
as §4

Experiment [12] in a line: qHTS RealTime-Glo MT Cell Viability Assay in HEK293 cells - 40 hour (AID 1224874). Note: nearly all actives have a fitted effect of over 50% in size. Particulars: RealTime-Glo luminescence; max response: active compounds read low. In a few lines:
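Luminescence readout at each listed time point; HEK293, 600 cells/well, RealTime-Glo MT reagent added with cells; compounds pinned (23 nL in DMSO) after 5 h at 37 C; continuous culture at 37 C.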

Experiment [13] can be described thus: A CellTox Green Cytotoxicity Assay to monitor cytotoxicity in HEK293 cells - 24 hour (AID 1224875). Note: nearly all actives have a fitted effect of over 45% in size. In short, it runs like this: as §3
Experiment [14] can be described thus: A CellTox Green Cytotoxicity Assay to monitor cytotoxicity in HepG2 cells - 16 hour (AID 1224876). Note: nearly all actives have a fitted effect of over 45% in size. In short, it runs like this: (§5)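 HepG2, 600 cells/well premixed w/ CellTox Green; 5 h settle, 37 C/5% CO2; pintool cpd add (DMSO); 37 C, 40 h; fluorescence read at 0, 8, 16, 24, 32, 40 h.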
The nature of experiment [15]: qHTS RealTime-Glo MT Cell Viability Assay in HepG2 cells - 32 hour (AID 1224877). Note: nearly all actives have a fitted effect of over 55% in size. In short, it runs like this: as §1
A short description of experiment [16]: A CellTox Green Cytotoxicity Assay to monitor cytotoxicity in HepG2 cells - 24 hour (AID 1224878). Note: nearly all actives have a fitted effect of over 45% in size. In short, it runs like this: as §5
A short description of experiment [17]: A CellTox Green Cytotoxicity Assay to monitor cytotoxicity in HepG2 cells - 40 hour (AID 1224879). Note: nearly all actives have a fitted effect of over 40% in size. In short, it runs like this: as §5
Experiment [18] is described as follows: qHTS assay to identify small molecule antagonists of the estrogen related receptor (ERR) signaling pathway from Tox21 library (AID 1224848). Note: nearly all actives have a fitted effect of over 50% in size. In short, it runs like this:
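Quantitative high-throughput format: ERR reporter cells (2,000/well) pre-incubated 6 h, treated 18 h at 37 C with compounds in DMSO alongside positive and negative controls, then read by ONE-Glo luminescence.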

Experiment [19] in a line: qHTS assay to identify small molecule agonists of the estrogen related receptor (ERR) signaling pathway from Tox21 library (AID 1224849; calls by dose curve; note: nearly all actives have a fitted effect of over 15% in size). The conditions noted are these: ERR reporter cell line, ONE-Glo luciferase, 18 h; at 92.4 µM (top of the series) unless noted. In a few lines:
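Luminescence readout (ONE-Glo, 30 min RT) after 18 h compound exposure at 37 C of NTP-supplied ERR reporter cells; cells were plated 6 h before compound addition by pin tool.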

The nature of experiment [20]: qHTS assay to identify small molecule agonists of H2AX - cell viability counter screen (AID 1224847; calls by dose curve; note: top concentration of the series differs between compounds; nearly all actives have a fitted effect of over 30% in size). In a few lines:
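For this counter screen, overnight-attached CHO-K1 cells received test compounds (15 concentrations, 0.76% DMSO final); 3 hr later at 37C, CellTiter-Glo reagent was added and luminescence recorded after 30 min at room temperature.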
% is set by controls: 0 for no effect and ±100 for the full control effect.

Chain of Thyrotropin receptor (Homo sapiens) (P16473 whole entry, looked up): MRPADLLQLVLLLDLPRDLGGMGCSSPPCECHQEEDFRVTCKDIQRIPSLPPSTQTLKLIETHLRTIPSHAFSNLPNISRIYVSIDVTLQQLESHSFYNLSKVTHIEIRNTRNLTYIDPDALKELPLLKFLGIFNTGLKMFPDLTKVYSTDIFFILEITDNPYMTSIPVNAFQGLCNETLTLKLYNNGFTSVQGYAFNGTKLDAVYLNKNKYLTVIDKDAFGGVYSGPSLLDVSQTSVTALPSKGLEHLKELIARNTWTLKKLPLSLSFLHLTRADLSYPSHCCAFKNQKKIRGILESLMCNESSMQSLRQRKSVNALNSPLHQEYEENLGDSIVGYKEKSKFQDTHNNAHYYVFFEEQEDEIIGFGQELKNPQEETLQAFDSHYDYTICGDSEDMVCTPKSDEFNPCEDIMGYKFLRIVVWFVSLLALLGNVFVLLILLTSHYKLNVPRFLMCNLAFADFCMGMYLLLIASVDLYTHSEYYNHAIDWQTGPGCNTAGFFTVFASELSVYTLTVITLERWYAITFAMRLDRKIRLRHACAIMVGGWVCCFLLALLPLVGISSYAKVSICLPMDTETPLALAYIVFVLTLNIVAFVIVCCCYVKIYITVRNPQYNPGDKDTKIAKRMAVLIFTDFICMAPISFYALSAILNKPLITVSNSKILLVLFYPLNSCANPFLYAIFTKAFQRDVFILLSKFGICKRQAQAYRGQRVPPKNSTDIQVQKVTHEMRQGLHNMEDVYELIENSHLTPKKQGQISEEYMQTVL

In the case of `CCC(CC)CO`, the Potency entry in experiment [1], in experiment [6], in experiment [9], in experiment [10] and in [17] was “inactive” in each case. In addition, the compound was called inactive in experiment [2], in [3], in [4], in experiment [5], in experiment [7] and in experiment [8]. For the same compound, the result in experiment [11], in experiment [13], in experiment [14], in [15] and in experiment [16] was inactive. Also, in experiment [12], the max response was 3.01%.

Regarding `C[Si](C)(C)C`, the Potency result in experiment [1], in [18], in [6], in [10] and in experiment [17] was “inactive” each time. In addition, the call in experiment [2], in [3], in experiment [4], in experiment [5], in experiment [7] and in experiment [11] was inactive. For the same compound, the result in experiment [13], in [14] and in experiment [16] was inactive. The activity change, positive = activation in [19] is -1.98%. For the same compound, the max response in [12] is 7.29%.

`CC(C)NCC(O)COc1cccc2[nH]ccc12` (stereo unspecified): the Potency entry in experiment [1], in experiment [20], in experiment [6], in experiment [9], in experiment [10] and in [17] was “inactive” throughout. Further, the call in experiment [2], in experiment [3], in [5], in experiment [7], in [8] and in experiment [11] was inactive. The outcome in experiment [13], in [14], in [15] and in experiment [16] was inactive. Further, the max response in [12] is -0.192%.

Regarding `O=C(O)C(=O)Cc1ccccc1`, the Potency in experiment [1] was 30.6 µM (active). In addition, the compound was classed as inactive in [2], in experiment [3], in experiment [4], in [7], in experiment [11] and in experiment [13]. Also, the result in experiment [14] and in [16] was inactive. The Potency entry in [6], in [9], in experiment [10] and in experiment [17] was “inactive” each time. In addition, the max response in experiment [12] is 14.4%.

As for `Cc1cc(C(C)(C)C)c(O)c(C)c1CC1=NCCN1`, the Potency result in experiment [1], in experiment [20], in experiment [6], in [9], in experiment [10] and in [17] was “inactive” in each case. For the same compound, the outcome in experiment [2], in experiment [3], in experiment [5], in [7], in experiment [8] and in [11] was inactive. Moreover, the outcome in experiment [13], in [14], in experiment [15] and in [16] was inactive. In experiment [12], the max response is 0.324%.

`N[C@@H](COP(=O)(O)O)C(=O)O`: in experiment [1], the activation was 7.34% [at 19 µM]. The activity change, negative = cytotoxicity is -1.64% [at 15.8 µM] in experiment [2], -1.2% [at 31.6 µM] in experiment [20], 0.52% [at 15.8 µM] in experiment [5] and 6.19% [at 15.8 µM] in experiment [10]. Besides, the activation (H2AX phosphorylation) in experiment [3] is -3.89% [at 31.6 µM]. The activity change, negative = cytotoxic in [6] was 2.67% [at 15.8 µM]; in experiment [8] it was 1.81% [at 15.8 µM]; in experiment [15], 1.44% [at 15.8 µM]. The cytotoxicity is -3.53% [at 15.8 µM] in experiment [7] and 0.599% [at 15.8 µM] in experiment [16]. Moreover, the cytotoxicity increase in experiment [9] is -6.71% [at 15.8 µM]; in experiment [14], 1.02% [at 15.8 µM]; in experiment [17], -0.277% [at 15.8 µM]. Also, in experiment [11], the viability change, negative = cytotoxic is 0.974% [at 15.8 µM]. Moreover, in experiment [12], the max response was 7.08%. Further, in experiment [13], the activity change is -7.17% [at 15.8 µM].

`O=C(CCNNC(=O)c1ccncc1)NCc1ccccc1`: the Potency result in [1], in experiment [20], in experiment [6], in experiment [9], in experiment [10] and in experiment [17] was “inactive” throughout. Besides, the outcome in [2], in [3], in experiment [5], in experiment [7], in [8] and in experiment [11] was inactive. In addition, the result in experiment [13], in experiment [14], in experiment [15] and in experiment [16] was inactive. Also, the max response in experiment [12] is 3.81%.

For `CC(=O)OC(C)OC(=O)C(C)c1ccc(-c2ccccc2)c(F)c1` (stereo unspecified), the Potency entry in [1], in experiment [6], in experiment [9], in [10] and in [17] was “inactive” in each case. Also, the outcome in experiment [2], in [3], in experiment [4], in [5], in experiment [7] and in [8] was inactive. The result in experiment [11], in experiment [13], in experiment [14] and in experiment [15] was inactive. For the same compound, the max response in experiment [12] was 3.38%.
